# Screening results deposited in PubChem by National Center for Advancing Translational Sciences (NCATS).
# Vaccinia mCherry – vaccinia inhibition (mCherry reporter). AID 720579. Potency, µM (doses to about 36.5 µM), inactives show at the highest dose activity change, negative = inhibition, most hits filed as inhibitors. 0.63% of 310,000 active. Vaccinia virus mCherry reporter infection, fluorescence; calls by dose curve; tested in A549 cells; further: potency means the concentration at half of the fitted maximal effect; nearly all actives have a fitted effect of over 35% in size
# Vaccinia Venus – vaccinia inhibition (Venus reporter) | Vaccinia virus Venus reporter expression, fluorescence | Potency, µM (top dose mostly 36.5 µM), for the others: at the highest dose activity change, negative = inhibition, usual class: inhibitors | 0.46% of 330,000 active; calls by dose curve; tested in A549 cells; further: potency means the concentration at half of the fitted maximal effect; nearly all actives have a fitted effect of over 30% in size
# Marburg entry inh – Marburg virus entry inhibition | Marburg virus pseudotyped entry inhibition, cell reporter | Potency, µM (doses to about 37.8 µM), for inactives: at the highest dose activity change, negative = inhibition, usual class: inhibitors | 1.8% of 300,000 active | AID 540276; calls by dose curve; tested in HEK293 cells; further: potency means the concentration at half of the fitted maximal effect
# HCV inhibitor – HCV inhibition | Huh7.5.1 HCVcc-Cre infection, luciferase reporter, 44 h | Potency, µM (series often up to 41.8 µM), for the others: top-dose activity change, negative = inhibition, usual class: inhibitors | 3.4% of 340,000 active; active means well fitted inhibition curve with a large enough effect; inconclusive means small, poorly fitted or top-dose-only effect, or another doubt; inactive means no such curve, though single readings can be large or run the other way; further: potency means the concentration at half of the fitted maximal effect
#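 Cells (1,000/well) were plated 4 h before compound, then infected with HCVcc-Cre virus (~0.5 moi). After 44 h further culture, infection was read as luciferase luminescence following a 15 min substrate incubation at room temperature.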
# HCMV inh – human cytomegalovirus inhibition | HFF cells, HCMV-luciferase reporter, 72 h; stronger effect = lower value | activity change, negative = inhibition, % at 57.5 µM | 4.5% of 410,000 active | AID 1259415; in the data active means activity change below about -60%; inconclusive means no clear call, values can overlap the other calls; inactive means above about -39%
#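 Two-dose cell screen: HFF monolayers treated with compounds and infected with luciferase-expressing HCMV at 1 PFU/cell, 72 h at 37C, then lysed for luciferase measurement.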
# LASV entry inh – Lassa virus entry inhibition; Lassa virus pseudotype entry inhibition, cell reporter; 1.2% of 300,000 active; AID 540256; Potency, µM (top dose mostly 37.9 µM), without a hit: at the highest dose activity change, negative = inhibition, usual class: inhibitors; calls by dose curve; tested in HEK293 cells; further: potency means the concentration at half of the fitted maximal effect; nearly all actives have a fitted effect of over 50% in size
# * = called active by the depositor; i = inactive; ? = inconclusive; nt = no result given; ! = not confirmed by another sample; [ ] = another dose, or the depositor's remark. Only some compounds are listed: those with a hit (about 7.8% of all), similar ones and a draw of the others. On the % scale 0 is the no-effect control and ±100 the full control effect.
SMILES,Vaccinia mCherry,Vaccinia Venus,Marburg entry inh,HCV inhibitor,HCMV inh,LASV entry inh
CN(c1ccc(Cl)cc1)S(=O)(=O)c1nnc(NC(=O)C2CCCCC2)s1,i,-11%,nt,nt,87,3%[46.1 µM]
CCn1c(=O)c(C(=O)Nc2ncccc2O)c(O)c2ccccc21,?,-19%,?,-6%,54,25%
N/C(=N/O)c1ccccc1N1CCC(Cc2ccccc2)CC1,nt,nt,nt,4%,-91*,nt
O=C(Nc1cccc(F)c1)N1C[C@H]2[C@@H](c3ccccc31)[C@H](CO)N2C(=O)c1cccnc1,nt,nt,nt,nt,-4,nt
O=C1CCC(C(=O)OCC(=O)Nc2ccc(Cl)cc2C(F)(F)F)=NN1,nt,nt,nt,8%,-19,nt
Cc1ccc(OCC(=O)Nc2cccc(-c3nc4ccccc4o3)c2C)cc1C,-19%,-10%,5%[46.1 µM],nt,-60*,-11%[46.1 µM]
Cc1nc2cc(NC(=O)Nc3ccc(N4CCOCC4)cc3)ccc2n1C,-2%,-4%,6%,18%,-63*,1%
CCOC(=O)/C(O)=C(\C#N)c1nc2ccccc2[nH]1,-5%,4%,-8%[46.1 µM],9%,-64*,-2%[46.1 µM]
O=C(NCc1ccc2c(c1)OCO2)c1ccc(CS(=O)Cc2cccc(Cl)c2)o1 (stereo not drawn),-4%,-22%,-25%[46.1 µM],-19%,-5,-29%[46.1 µM]
Cc1ccc(-c2nc3cccnc3o2)cc1NC(=O)COc1ccc(C(C)(C)C)cc1,nt,?,?,?,-29,10µM*
CC(C)(C)c1ccc(C(=O)Nc2ccc(N3CCOCC3)cc2)cc1,-16%,-30%,?,1.8µM*,-78*,-28%
CCN(CC)c1nc(C)c(C(C)=O)cc1C#N,nt,?,3%,-3%,-23,3%
CC1CN(CCC(=O)NCc2ccc3ncccc3c2)Cc2cc(Cl)ccc2O1 (stereo not drawn),-8%,8%,nt,nt,nt,nt
Cc1cc(SCC(=O)OC/C(O)=C(\C#N)c2nc3ccccc3[nH]2)c(C)cc1Br,14%,-6%,?,2%,?,?
Cc1ccccc1OCCn1cc(C(=S)N2CCCC2)c2ccccc21,?,?,?,11µM*,-26,-3%
CC(=O)c1cn(CCOc2ccccc2C)c2ccccc12,nt,nt,nt,0.79µM*,-27,nt
CCCCSCCCNC(=O)C1CCC(CNS(=O)(=O)c2c(C)cc(C)cc2C)CC1 (stereo not drawn),4%,-3%,nt,nt,105,8%[46.1 µM]
O=C(Nc1nc(-c2nc3ccccc3s2)cs1)c1ccc(S(=O)(=O)N2CCOCC2)cc1,?,?,?,11µM*,?,-80%
O=S1(=O)N[C@H](Cc2ccccc2)COc2cc(F)ccc21,nt,nt,nt,nt,-22,3%[46.1 µM]
Cc1cc(C)c(Nc2nc3ccccc3n3c(C)nnc23)c(C)c1,-16%,-4%,nt,nt,-30,-4%[46.1 µM]
CC1=CC=CN2C[C@H](O)CN=C12,nt,nt,12%,nt,nt,nt
O=C(Nc1nc(-c2ccccc2)cs1)C1CCCN(S(=O)(=O)c2cccc([N+](=O)[O-])c2)C1 (stereo not drawn),nt,nt,?,-29%,1,?
CCCOc1ccc(NC(=O)CC2C(=O)N(c3ccc(OC)cc3)C(=O)N2CCc2ccncc2)cc1 (stereo not drawn),0%,-2%,nt,nt,-37,?
COc1ccc(OC)c(CCNC(=O)c2ccc(CS(=O)Cc3ccc(Cl)cc3)o2)c1 (stereo not drawn),nt,nt,nt,10µM*,-5,nt
COc1ccc(C(C)C)cc1S(=O)(=O)n1ccnc1C,-4%,-21%,2%,15%,-103*,1%
SMILES,Vaccinia mCherry,Vaccinia Venus,Marburg entry inh,HCV inhibitor,HCMV inh,LASV entry inh
COc1cc(C(=O)Nc2nc(-c3ccc(C)cc3)cs2)ccc1OCC(=O)N1CCOCC1,nt,nt,-2%,11µM*,-30,7%
CCN(Cc1ccc(C#CCCO)cc1)CC1CCCN(CCc2cccc(OC)c2)C1 (stereo not drawn),nt,nt,nt,11µM*,-18,nt
COc1ccc(C2C(C#N)=C(N)N(N(C)C)C3=C2C(=O)CC(C)(C)C3)cc1 (stereo not drawn),nt,nt,0%,21%,-16,nt
CCOC(=O)c1c(NC(=O)COc2cccc3c2CCN(CC)C3=O)sc2c1CCC2,0%,2%,?,10%,-80*,-14%
CCC(C)NC(=O)c1sc2nc(C)c(C(=O)Nc3ccc(C)cc3C)c(-c3ccccc3Cl)c2c1N (stereo not drawn),2%,-12%,?,nt,-21,6%[46.1 µM]
CNCCC(Oc1ccccc1OC)c1ccccc1 (stereo not drawn),?,-19%,18µM*,?,-16,?
CCn1c(=O)c(C(=O)Nc2ncccc2C)c(O)c2ccccc21,i,3%,?,10µM*,?,-9%
O=C(Nc1nc(-c2ccc(S(=O)(=O)N3CCOCC3)cc2)cs1)c1ccccc1,-21%,-21%,4µM*,7.9µM*,-91*,?
CC(C)C(=O)Nc1nnc(SCc2cc(=O)n3ccccc3n2)s1,-23%,-15%,nt,nt,-10,14%[46.1 µM]
O=C(Nc1ccc(N2CCOCC2)cc1)c1cn2ccccc2n1,-20%[1.46 µM],1%,?,-5%,15,7.9µM*
Cc1c2ccccc2c(C)c2c1ccc1ccccc12,-3%,-21%,nt,10µM*,6,nt
COc1ccc(C2C(C#N)=C(N)N(c3sc4c(c3C#N)CCCC4)C3=C2C(=O)CC(C)(C)C3)cc1OC (stereo not drawn),nt,nt,?,?,-3,?
Cc1csc(Cn2c(CN(C)C)nc3ccccc3c2=O)n1,-6%,0%,8%,7%,-1,4%
COc1ccc2sc(-c3ccc(N(C)C)cc3)c(C#Cc3cncn3C)c2c1,?,?,nt,2.5µM*,117,nt
COC(=O)C1=C(c2cccc(OCc3ccccc3)c2)C[C@@H]2CC[C@H]1N2C(=O)NCc1ccc(C(F)(F)F)cc1,-8%,?,nt,10µM*,?,nt
COC(=O)C[C@H]1c2ccccc2[C@@H]2C(=C[C@@H](C)[C@H]3C(=O)N(O)C(=O)[C@H]32)N1C(=O)OC,nt,nt,8%[14.2 µM],nt,nt,nt
Cc1ccc(C)c(NC(=O)CSc2nnc(NC(=O)Nc3ccccc3)s2)c1,-5%[7.34 µM],-2%[7.34 µM],nt,nt,1,4%[46.1 µM]
Cc1cc(C(=O)Nc2cnn(C(C)(C)C(=O)NCc3ccco3)c2)c(C)o1,nt,nt,nt,nt,-5,nt
CC(C)c1nc(N2CCN(C(=O)c3ccccc3)CC2)c(C#N)c2c1COC(C)(C)C2,-3%,-2%,12µM*,?,-5,?
CC(C1CC2CCC1C2)N1CC(O)=C(c2nc3ccccc3[nH]2)C1=N (stereo not drawn),7.1µM*,5µM*,?,?,-24,-2%
COc1cc(C(=O)OCc2cc(=O)oc3c(C)c(C)ccc23)ccc1OC(F)F,-9%,-8%,0%[46.1 µM],-2%,-65*,?
Cc1ccc(Nc2nc(-c3ccc(S(=O)(=O)N4CCOCC4)cc3)cs2)cc1Cl,?,?,?,9%,-74*,-5%
COc1cc(NC(=O)c2cccc3c2C(=O)N(C2CCCCC2)C3)cc(OC)c1OC,-8%[7.34 µM],-7%[7.34 µM],?,6.3µM*,-91*,?
O=c1cc(CN2CCN(C/C=C/c3ccccc3)CC2)c2cc(O)ccc2o1,nt,nt,-23%,?,-33,?
COC(=O)[C@H](Cc1ccccc1)N(Cc1ccccc1)S(=O)(=O)N(Cc1ccccc1)[C@@H](Cc1ccccc1)C(=O)OC,?,-11%,nt,-17%[8.37 µM],-96*,nt
CC1(C)Cc2c(C#N)c(N3CCCC3)nc(-c3ccco3)c2CO1,nt,nt,-1%,nt,-15,nt
